Laboratory results: the supplement of paper PMC11732987, “Enantioselective OTUD7B fragment discovery through chemoproteomics screening and high-throughput optimisation” (Communications Chemistry, 2025)

Experiments:
Test in all cases: log2 ratio of Biotin-Ahx-Ub-VS probe labelling (fragment/DMSO); higher = less target engagement (more negative = stronger competition), active = hit call of the paper (q ≤ 0.05, log2 ratio ≤ -1)
Details in all cases: compound concentration: 200 uM; treatment time: 3 h
USP19 = target: T1, USP19 (UniProt O94966)
T1 sequence (whole entry): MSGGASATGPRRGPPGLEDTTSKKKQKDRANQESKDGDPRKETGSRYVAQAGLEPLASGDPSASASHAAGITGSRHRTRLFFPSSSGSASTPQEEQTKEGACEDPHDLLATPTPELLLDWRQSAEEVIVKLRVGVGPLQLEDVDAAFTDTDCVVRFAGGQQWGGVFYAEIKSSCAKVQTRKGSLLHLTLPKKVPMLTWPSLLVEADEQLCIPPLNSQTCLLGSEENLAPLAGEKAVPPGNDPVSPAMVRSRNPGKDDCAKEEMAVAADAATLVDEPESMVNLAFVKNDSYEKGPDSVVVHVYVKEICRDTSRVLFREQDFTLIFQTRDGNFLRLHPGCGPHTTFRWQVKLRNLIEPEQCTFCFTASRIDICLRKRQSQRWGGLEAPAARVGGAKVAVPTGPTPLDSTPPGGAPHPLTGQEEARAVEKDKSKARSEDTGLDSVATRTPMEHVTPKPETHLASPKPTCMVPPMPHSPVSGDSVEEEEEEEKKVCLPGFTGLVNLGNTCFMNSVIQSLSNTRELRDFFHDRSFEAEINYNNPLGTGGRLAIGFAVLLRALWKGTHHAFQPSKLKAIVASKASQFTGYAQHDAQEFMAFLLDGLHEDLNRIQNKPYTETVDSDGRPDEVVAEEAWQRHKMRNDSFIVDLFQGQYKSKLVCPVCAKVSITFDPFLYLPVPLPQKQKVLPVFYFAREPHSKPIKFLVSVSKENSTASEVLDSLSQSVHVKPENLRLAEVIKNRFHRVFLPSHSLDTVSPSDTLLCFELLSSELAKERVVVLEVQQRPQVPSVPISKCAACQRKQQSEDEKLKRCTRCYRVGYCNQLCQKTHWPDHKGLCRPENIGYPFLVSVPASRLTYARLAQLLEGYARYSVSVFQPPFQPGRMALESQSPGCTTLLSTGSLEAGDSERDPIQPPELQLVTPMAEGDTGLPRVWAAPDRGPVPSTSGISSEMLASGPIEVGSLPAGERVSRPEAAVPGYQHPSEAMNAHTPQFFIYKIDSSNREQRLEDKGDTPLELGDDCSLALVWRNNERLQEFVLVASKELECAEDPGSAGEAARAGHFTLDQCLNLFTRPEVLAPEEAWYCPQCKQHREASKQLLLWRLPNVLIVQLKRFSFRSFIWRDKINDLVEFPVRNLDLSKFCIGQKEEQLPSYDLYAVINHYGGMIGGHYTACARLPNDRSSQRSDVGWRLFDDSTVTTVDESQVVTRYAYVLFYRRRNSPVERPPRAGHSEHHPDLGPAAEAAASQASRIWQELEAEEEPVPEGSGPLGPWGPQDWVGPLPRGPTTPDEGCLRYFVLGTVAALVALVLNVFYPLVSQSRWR
Procedure, shortened: (§1)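 Each value is an average log2 ratio of fragment to vehicle, tested by unpaired t-test. The underlying Spectronaut label-free quantities were global-median-normalised, and only proteins with ≥2 unique peptides were included. Triplicate HEK293T lysate samples (495 µg) were exposed to fragment at 200 µM or vehicle for 3 h, then to Biotin-Ahx-Ub-VS at 0.5 µM final for 1 h, before NeutrAvidin enrichment of labelled DUBs, LysC and trypsin digestion, and diaPASEF LC-MS/MS.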

USP24 = USP24 (UniProt Q9UPU5)
Sequence of USP24 (Q9UPU5 whole entry): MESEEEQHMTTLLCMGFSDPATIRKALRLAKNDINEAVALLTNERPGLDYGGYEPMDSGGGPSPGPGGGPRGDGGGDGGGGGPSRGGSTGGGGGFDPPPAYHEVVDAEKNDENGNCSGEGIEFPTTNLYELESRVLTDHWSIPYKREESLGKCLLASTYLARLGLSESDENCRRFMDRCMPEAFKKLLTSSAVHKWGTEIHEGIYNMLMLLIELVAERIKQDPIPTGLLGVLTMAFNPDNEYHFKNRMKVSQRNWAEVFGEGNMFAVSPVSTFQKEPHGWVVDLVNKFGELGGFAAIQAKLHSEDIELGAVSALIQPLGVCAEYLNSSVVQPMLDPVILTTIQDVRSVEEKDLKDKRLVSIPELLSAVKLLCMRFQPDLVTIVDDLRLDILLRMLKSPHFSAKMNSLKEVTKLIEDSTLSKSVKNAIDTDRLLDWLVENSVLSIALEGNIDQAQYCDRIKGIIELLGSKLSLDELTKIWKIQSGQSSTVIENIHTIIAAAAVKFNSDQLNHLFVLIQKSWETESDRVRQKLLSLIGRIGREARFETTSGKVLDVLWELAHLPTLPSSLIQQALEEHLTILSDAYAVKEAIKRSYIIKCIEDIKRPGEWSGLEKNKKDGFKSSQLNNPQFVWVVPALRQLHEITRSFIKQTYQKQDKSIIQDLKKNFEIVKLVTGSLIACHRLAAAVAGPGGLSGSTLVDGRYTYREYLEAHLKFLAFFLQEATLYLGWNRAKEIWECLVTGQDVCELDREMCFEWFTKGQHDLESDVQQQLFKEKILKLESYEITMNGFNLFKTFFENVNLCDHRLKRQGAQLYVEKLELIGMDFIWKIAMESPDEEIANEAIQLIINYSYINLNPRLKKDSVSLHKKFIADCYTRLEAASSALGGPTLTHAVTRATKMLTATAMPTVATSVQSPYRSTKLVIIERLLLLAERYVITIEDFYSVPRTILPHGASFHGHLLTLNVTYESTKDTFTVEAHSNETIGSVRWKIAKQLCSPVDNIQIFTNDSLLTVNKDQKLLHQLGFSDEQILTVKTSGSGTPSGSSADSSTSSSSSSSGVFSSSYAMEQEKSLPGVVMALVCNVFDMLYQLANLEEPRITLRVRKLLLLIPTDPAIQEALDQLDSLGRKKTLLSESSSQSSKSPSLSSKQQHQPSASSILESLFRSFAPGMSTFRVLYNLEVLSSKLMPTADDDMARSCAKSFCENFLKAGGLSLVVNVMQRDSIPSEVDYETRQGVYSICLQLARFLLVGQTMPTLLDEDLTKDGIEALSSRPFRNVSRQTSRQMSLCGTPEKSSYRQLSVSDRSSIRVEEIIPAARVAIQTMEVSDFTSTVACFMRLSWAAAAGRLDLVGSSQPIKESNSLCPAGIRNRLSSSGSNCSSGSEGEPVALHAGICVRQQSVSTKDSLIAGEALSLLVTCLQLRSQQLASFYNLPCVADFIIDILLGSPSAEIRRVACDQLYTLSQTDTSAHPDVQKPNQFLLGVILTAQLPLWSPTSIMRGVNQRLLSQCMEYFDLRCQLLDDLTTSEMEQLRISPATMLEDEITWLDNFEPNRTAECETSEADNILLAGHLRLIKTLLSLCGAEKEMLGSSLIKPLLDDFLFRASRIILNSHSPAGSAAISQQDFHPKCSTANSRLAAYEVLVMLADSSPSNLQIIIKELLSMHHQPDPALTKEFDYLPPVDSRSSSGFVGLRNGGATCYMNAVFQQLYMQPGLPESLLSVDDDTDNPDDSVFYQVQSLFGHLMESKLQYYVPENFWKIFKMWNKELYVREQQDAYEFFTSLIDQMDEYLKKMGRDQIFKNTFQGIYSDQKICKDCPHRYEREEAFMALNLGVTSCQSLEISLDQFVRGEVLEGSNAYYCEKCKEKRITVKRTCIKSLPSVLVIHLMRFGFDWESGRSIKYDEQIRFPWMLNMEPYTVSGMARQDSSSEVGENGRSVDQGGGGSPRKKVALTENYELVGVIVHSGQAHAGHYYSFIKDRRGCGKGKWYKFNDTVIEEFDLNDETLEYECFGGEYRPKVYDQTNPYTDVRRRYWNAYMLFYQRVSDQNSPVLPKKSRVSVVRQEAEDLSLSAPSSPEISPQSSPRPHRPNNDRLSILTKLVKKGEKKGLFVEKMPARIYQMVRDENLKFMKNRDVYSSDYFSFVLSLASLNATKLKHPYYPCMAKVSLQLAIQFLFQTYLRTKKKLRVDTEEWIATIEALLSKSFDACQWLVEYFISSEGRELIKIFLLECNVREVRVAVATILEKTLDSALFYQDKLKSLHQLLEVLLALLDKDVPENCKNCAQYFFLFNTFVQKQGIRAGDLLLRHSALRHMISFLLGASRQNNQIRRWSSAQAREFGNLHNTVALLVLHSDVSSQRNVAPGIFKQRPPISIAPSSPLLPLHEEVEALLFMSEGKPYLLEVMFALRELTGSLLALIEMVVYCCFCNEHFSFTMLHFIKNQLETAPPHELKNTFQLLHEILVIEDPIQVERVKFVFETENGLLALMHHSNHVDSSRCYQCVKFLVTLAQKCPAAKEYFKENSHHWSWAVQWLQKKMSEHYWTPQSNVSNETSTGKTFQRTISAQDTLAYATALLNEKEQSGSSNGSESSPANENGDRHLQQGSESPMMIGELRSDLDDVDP
Procedure, shortened: as §1

USP25 = target: T2, USP25 (UniProt Q9UHP3)
T2 sequence (whole entry): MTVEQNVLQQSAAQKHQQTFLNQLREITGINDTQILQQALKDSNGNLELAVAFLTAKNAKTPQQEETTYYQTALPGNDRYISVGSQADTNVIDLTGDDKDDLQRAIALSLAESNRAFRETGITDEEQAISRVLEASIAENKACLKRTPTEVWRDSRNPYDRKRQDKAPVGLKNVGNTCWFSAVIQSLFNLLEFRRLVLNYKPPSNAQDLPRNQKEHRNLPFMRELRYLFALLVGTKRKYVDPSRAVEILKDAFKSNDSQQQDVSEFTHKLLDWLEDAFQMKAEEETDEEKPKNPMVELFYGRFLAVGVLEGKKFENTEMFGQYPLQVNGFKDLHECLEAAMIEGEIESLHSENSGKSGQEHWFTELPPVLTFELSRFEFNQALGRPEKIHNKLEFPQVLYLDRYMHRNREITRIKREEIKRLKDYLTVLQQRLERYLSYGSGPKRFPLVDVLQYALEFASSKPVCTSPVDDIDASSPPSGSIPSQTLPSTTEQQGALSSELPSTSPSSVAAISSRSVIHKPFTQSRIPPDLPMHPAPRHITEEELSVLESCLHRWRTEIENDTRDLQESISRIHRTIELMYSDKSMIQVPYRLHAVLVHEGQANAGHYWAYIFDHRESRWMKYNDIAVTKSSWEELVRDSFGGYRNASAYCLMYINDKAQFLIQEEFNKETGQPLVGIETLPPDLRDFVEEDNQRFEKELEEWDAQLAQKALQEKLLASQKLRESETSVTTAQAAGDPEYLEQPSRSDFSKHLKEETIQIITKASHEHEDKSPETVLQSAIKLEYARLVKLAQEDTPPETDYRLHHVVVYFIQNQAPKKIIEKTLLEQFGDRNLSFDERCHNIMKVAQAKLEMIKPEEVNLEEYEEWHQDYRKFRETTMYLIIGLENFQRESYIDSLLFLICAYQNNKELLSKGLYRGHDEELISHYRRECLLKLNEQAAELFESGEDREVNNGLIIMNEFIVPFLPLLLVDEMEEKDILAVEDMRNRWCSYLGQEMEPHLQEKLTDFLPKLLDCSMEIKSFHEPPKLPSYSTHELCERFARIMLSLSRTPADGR
Procedure, shortened: as §1

USP28 = target: T3, USP28 (UniProt Q96RU2)
T3 sequence (whole entry): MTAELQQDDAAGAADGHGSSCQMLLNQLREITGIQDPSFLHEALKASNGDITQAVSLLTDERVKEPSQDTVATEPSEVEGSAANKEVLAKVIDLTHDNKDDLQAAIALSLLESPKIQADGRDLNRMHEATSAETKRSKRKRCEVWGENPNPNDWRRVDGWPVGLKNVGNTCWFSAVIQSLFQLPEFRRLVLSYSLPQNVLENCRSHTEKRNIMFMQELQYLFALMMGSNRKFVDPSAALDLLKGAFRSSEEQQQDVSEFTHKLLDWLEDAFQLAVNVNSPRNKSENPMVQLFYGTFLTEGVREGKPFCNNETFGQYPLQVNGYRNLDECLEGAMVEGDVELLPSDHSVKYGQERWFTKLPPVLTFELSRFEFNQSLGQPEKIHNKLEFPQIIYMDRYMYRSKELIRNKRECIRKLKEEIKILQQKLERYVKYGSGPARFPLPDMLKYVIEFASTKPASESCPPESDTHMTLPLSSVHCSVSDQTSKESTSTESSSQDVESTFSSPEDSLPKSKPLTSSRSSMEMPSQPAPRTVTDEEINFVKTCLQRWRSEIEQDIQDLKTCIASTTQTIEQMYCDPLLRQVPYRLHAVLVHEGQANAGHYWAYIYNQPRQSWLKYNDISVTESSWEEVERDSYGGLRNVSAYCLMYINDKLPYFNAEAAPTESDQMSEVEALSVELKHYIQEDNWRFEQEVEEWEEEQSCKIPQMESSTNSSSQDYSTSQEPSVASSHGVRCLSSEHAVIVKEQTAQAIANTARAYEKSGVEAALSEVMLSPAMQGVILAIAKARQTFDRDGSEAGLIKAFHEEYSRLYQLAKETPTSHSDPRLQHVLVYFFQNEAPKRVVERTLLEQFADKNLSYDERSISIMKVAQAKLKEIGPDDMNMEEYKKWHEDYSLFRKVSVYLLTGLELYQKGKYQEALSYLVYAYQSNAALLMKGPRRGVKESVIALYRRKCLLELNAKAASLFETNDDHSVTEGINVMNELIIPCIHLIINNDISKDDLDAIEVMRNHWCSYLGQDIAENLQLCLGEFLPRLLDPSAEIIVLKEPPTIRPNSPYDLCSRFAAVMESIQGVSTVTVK
Procedure, shortened: as §1

Measured: log2 ratio of Biotin-Ahx-Ub-VS probe labelling

CC(O)CC1CCN(C(=O)CCl)CC1 (centres undefined)
inactive: USP19 -0.322 | USP24 -0.234 | USP25 -0.398 | USP28 -0.223
